Data published in article PMC5540273 (PLoS ONE, 2017).

How the values were obtained:
Settings in all cases: concentration: 1 μM, replicates: in singlicate; n = 1
ULK2 = test system: ULK2
ULK3 = test system: ULK3
VEGFR2 = test system: T1, VEGFR2
T1 construct: gene KDR

VPS34 = test system: T2, VPS34
T2 construct: gene PIK3C3

VRK2 = test system: VRK2
WEE1 = test system: WEE1
WEE2 = test system: WEE2
WNK1 = test system: WNK1
WNK2 = test system: WNK2
WNK3 = test system: WNK3
WNK4 = test system: WNK4
YANK1 = test system: T3, YANK1
T3 construct: gene STK32A

YANK2 = test system: T4, YANK2
T4 construct: gene STK32B

YANK3 = test system: T5, YANK3
T5 construct: gene STK32C

YES = test system: T6, YES
T6 construct: gene YES1

YSK1 = test system: T7, YSK1
T7 construct: gene STK25

YSK4 = test system: T8, YSK4
T8 construct: gene MAP3K19

ZAK = test system: ZAK
ZAP70 = test system: ZAP70
p38-alpha = test system: T9, p38-alpha
T9 construct: gene MAPK14
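Further: KINOMEscan kinase panel screen.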

| SMILES | %Inh (ULK2) [%] | %Inh (ULK3) [%] | %Inh (VEGFR2) [%] | %Inh (VPS34) [%] | %Inh (VRK2) [%] | %Inh (WEE1) [%] | %Inh (WEE2) [%] | %Inh (WNK1) [%] | %Inh (WNK2) [%] | %Inh (WNK3) [%] | %Inh (WNK4) [%] | %Inh (YANK1) [%] | %Inh (YANK2) [%] | %Inh (YANK3) [%] | %Inh (YES) [%] | %Inh (YSK1) [%] | %Inh (YSK4) [%] | %Inh (ZAK) [%] | %Inh (ZAP70) [%] | %Inh (p38-alpha) [%] |
| --- | --- | --- | --- | --- | --- | --- | --- | --- | --- | --- | --- | --- | --- | --- | --- | --- | --- | --- | --- | --- |
| CCn1c(-c2ccncc2)nc2cnccc21 [SB-735216] | 8 | 25 | 24 | 25 | 0 | 0 | 1 | 0 | 29 | 21 | 22 | 0 | 4 | 7 | 16 | 0 | 74 | 23 | 0 | 0 |
| Clc1cccc(-c2nc(Nc3ccncc3)c3ccccc3n2)c1 [GW873004] | 0 | 0 | 0 | 48 | 0 | 0 | 0 | 0 | 0 | 0 | 0 | 0 | 0 | 0 | 34 | 0 | 0 | 0 | 0 | 0 |
| CCC(CC)(CC)n1cnc2c(N)ncnc21 [SKF-97620] | 2 | 42 | 13 | 34 | 0 | 9 | 6 | 21 | 0 | 26 | 23 | 18 | 12 | 9 | 0 | 0 | 31 | 0 | 29 | 3 |
| Cl.Fc1ccccc1COc1ccc(Nc2ncnc3ccc(-c4nnc(C(F)(F)F)o4)cc23)cc1Cl [GW424170] | 0 | 6 | 4 | 0 | 0 | 3 | 5 | 7 | 0 | 15 | 0 | 3 | 0 | 3 | 5 | 0 | 0 | 1 | 0 | 0 |
| Cl.c1ccc(Cn2ccc3cc(Nc4ncnc5ccccc45)ccc32)cc1 [GW275568] | 0 | 9 | 16 | 0 | 0 | 12 | 14 | 5 | 18 | 27 | 6 | 18 | 0 | 0 | 15 | 7 | 4 | 6 | 1 | 2 |
| COc1ccc(-c2oc3ncnc(N)c3c2-c2ccc(OC)cc2)cc1 [SB-589132] | 0 | 39 | 16 | 17 | 56 | 33 | 0 | 22 | 35 | 52 | 55 | 19 | 12 | 21 | 44 | 6 | 57 | 9 | 0 | 7 |
| Cc1ccc(O)cc1Nc1cc(C(F)(F)F)nc2ccc(-c3ccncc3)cc12 [GW630823] | 0 | 0 | 0 | 0 | 0 | 0 | 30 | 0 | 0 | 0 | 0 | 0 | 0 | 0 | 23 | 0 | 0 | 10 | 0 | 8 |
| Cc1ccc(NC(=O)c2cccc(C#N)c2)cc1-c1ccc(C(=O)Nc2ccncc2)cc1 [GSK1398463] | 0 | 15 | 11 | 0 | 0 | 0 | 0 | 17 | 6 | 18 | 3 | 14 | 0 | 11 | 24 | 9 | 64 | 12 | 0 | 47 |
| FC(F)(F)c1cc(Nc2nccc(-c3c(-c4ccc(Cl)cc4)nn4ncccc34)n2)ccc1Cl [GW829351] | 6 | 0 | 0 | 2 | 56 | 9 | 0 | 0 | 0 | 0 | 0 | 0 | 0 | 4 | 0 | 0 | 0 | 0 | 0 | 43 |
| Cn1cc(-c2ccc3c(c2)CCN3C(=O)Cc2cccc(C(F)(F)F)c2)c2c(N)ncnc21 [GSK2606414] | 0 | 3 | 0 | 22 | 20 | 0 | 19 | 3 | 7 | 0 | 0 | 10 | 0 | 19 | 0 | 0 | 34 | 0 | 0 | 0 |
| O=C(Nc1n[nH]c2nc(-c3ccco3)c(Br)cc12)c1ccc(CN2CCCC2)cc1.O=C(O)[C@H](O)[C@@H](O)C(=O)O [SB-742352] | 0 | 27 | 48 | 0 | 0 | 0 | 4 | 0 | 0 | 0 | 0 | 0 | 0 | 0 | 1 | 0 | 49 | 29 | 0 | 0 |
| COc1ccc(NC(=O)c2ccc(-c3cc(-c4nnc(C)o4)ccc3C)cc2)cc1 [GW595885] | 0 | 24 | 0 | 0 | 25 | 0 | 2 | 0 | 1 | 25 | 34 | 16 | 7 | 0 | 16 | 0 | 34 | 2 | 0 | 97.7 |
| Nc1nccc2scc(-c3ccc4c(c3)CCN4C(=O)Cc3cc(F)ccc3F)c12 [GSK2587663] | 0 | 6 | 0 | 8 | 0 | 44 | 0 | 33 | 0 | 37 | 5 | 26 | 0 | 20 | 10 | 11 | 32 | 9 | 0 | 0 |
| Fc1cccc(COc2ccc(Nc3ncnc4cc[nH]c34)cc2Cl)c1 | 14 | 34 | 16 | 18 | 13 | 12 | 4 | 0 | 14 | 0 | 28 | 26 | 0 | 9 | 20 | 0 | 18 | 0 | 0 | 0 |
| O=C(NCCCN1CCCC1=O)c1cnc(NCc2cc(Cl)ccc2Cl)nc1NC1CCNCC1 | 0 | 0 | 0 | 0 | 70 | 0 | 0 | 0 | 0 | 0 | 0 | 1 | 0 | 0 | 0 | 5 | 54 | 0 | 0 | 0 |
| CC(C)(C)OC(=O)NC1CCCN(c2cc(-c3ccc4c(N)n[nH]c4c3)nc(N)n2)C1 (stereo not shown) [GSK2286096] | 0 | 0 | 0 | 0 | 0 | 17 | 0 | 6 | 70 | 8 | 12 | 10 | 0 | 0 | 1 | 2 | 20 | 0 | 0 | 0 |
| CN1CCC(n2cnc(-c3ccc(F)cc3)c2-c2ccnc(NC3CCNCC3)n2)CC1 [SB-229482] | 4 | 19 | 0 | 50 | 18 | 0 | 30 | 21 | 0 | 49 | 0 | 0 | 2 | 1 | 0 | 0 | 0 | 4 | 0 | 89 |
| Nc1nc(-c2ccccn2)c(-c2ccnc3ccccc23)s1 [GW548057] | 0 | 13 | 12 | 9 | 62 | 13 | 0 | 15 | 11 | 50 | 88 | 0 | 7 | 0 | 13 | 14 | 4 | 0 | 4 | 54 |
| O=C(Nc1ccccc1F)NC1CCN(c2ccnc(Nc3ccc(F)cc3)n2)C1 (stereo not shown) [GSK1379722] | 0 | 8 | 0 | 0 | 16 | 9 | 0 | 10 | 0 | 38 | 28 | 0 | 6 | 21 | 14 | 2 | 28 | 0 | 0 | 6 |
| CS(=O)(=O)CCNCc1ccc(-c2ccc3ncnc(Nc4ccc(OCc5ccccc5)c(Cl)c4)c3c2)o1.Cl [GW574783] | 0 | 0 | 0 | 18 | 42 | 12 | 19 | 11 | 10 | 29 | 22 | 0 | 24 | 8 | 1 | 0 | 2 | 0 | 0 | 0 |
